Rows were chosen to be rich in hits. Some 0.81% of all compounds tested hit in one or more screens of this group.
Bim-Bcl-W – human Bim-Bcl-W interaction inhibition; bead-based flow cytometry, Bim peptide-Bcl-W binding; inhibition, % at 10 µM; hit rate 0.02% among 190,000;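 also: higher means less fluorescent Bim peptide bound to Bcl-W beads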
Bfl-1 Bim block – inhibitors of Bim-Bfl-1 interaction, human; Q16548; AID 1008; inhibition, % at 10 µM; Bead-based flow cytometry, Bim-Bfl-1 binding inhibition; hit rate 0.12% among 190,000
Target sequence (Q16548 whole entry, looked up): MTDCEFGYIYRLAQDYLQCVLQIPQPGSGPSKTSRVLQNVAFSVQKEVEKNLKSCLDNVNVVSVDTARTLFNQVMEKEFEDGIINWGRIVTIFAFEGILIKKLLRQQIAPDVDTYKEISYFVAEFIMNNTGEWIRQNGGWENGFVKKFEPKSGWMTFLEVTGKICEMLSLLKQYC
Bcl-xL primary – Bcl-xL (human) inhibition; Q07817; hit rate 0.7% among 320,000; inhibition, % at 10.9 µM; AID 2129; GST-Bcl-xL / FITC-Bim BH3 peptide fluorescence polarization;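 active = inhibition above the mean of all tested compounds plus 3 SD, cutoff set per campaign, cut at about 30% in these data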;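 also: inhibitors lower millipolarization by displacing the labeled peptide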
Target sequence (Q07817 whole entry, looked up): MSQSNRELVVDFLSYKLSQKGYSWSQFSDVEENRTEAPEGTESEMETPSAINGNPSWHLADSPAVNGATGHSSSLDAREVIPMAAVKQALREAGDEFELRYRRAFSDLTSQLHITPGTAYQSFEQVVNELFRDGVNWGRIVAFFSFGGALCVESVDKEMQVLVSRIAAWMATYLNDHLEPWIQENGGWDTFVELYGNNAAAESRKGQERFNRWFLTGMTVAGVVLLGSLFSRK
Bim-Bcl-XL – disrupts Bim peptide binding to human Bcl-XL; hit rate 0.04% among 190,000; inhibition, % at 10 µM; Q07817; bead flow cytometry, fluorescence
Bim-Bcl-B – disrupts Bim peptide binding to human Bcl-B; Q9HD36; bead-based flow cytometry; inhibition, % at 10 µM; hit rate 0.073% among 190,000
Bim-Bcl-2 – disrupts Bim peptide binding to human Bcl-2; P10415; Bead-based flow cytometry, Bim peptide-Bcl-2 binding; inhibition, % at 10 µM; hit rate 0.06% among 190,000; AID 950; in the data active = inhibition above about 40%
Numbers stand for hits; i = inactive; nt = no result given; + = active, no number. Rule as the data show it, unless noted: active = inhibition above about 40%.

SMILES	Bim-Bcl-W	Bfl-1 Bim block	Bcl-xL primary	Bim-Bcl-XL	Bim-Bcl-B	Bim-Bcl-2
O=C1C=C(O)c2cccc(O)c2C1=O	nt	nt	i	nt	nt	nt
Cc1nc2c(C#N)cnn2c2c1CCN2CC1CCCO1 (configuration not stated)	i	i	i	i	i	i
Cc1cccc(N2CCN(S(=O)(=O)c3c(C)noc3/C=C/N(C)C)CC2)c1C	nt	nt	i	nt	nt	nt
CCC1c2ccc(C)n2CCN1C(=O)Nc1ccccc1C(=O)OC (configuration not stated)	i	i	41	i	i	i
c1ccc(N2CCN(c3nc4ccccc4n4nnnc34)CC2)cc1	i	i	51	i	i	i
CC(C)C[C@H]1C(=O)N2CCC[C@H]2[C@]2(O)O[C@](NC(=O)[C@@H]3C=C4c5cccc6[nH]c(Br)c(c56)CC4N(C)C3)(C(C)C)C(=O)N12 (some centres not stated)	i	i	87	i	i	i
Nc1cccc(N2C(=O)c3cccc4c(N)ccc(c34)C2=O)c1	nt	nt	+	nt	nt	nt
NS(=O)(=O)c1ccc(NC(=O)C2Cc3ccccc3CN2C(=O)c2ccco2)cc1 (configuration not stated)	nt	nt	38	nt	nt	nt
CC(=O)Oc1ccc2c(c1)O/C(=C\c1ccncc1)C2=O	nt	nt	126	nt	nt	nt
COc1ccc(CNC(=O)C(C#N)c2nc3ccccc3nc2N2CCN(C)CC2)cc1 (configuration not stated)	i	i	i	i	i	i
C=CCNC(=S)NS(=O)(=O)c1cccs1	i	i	i	i	i	i
COc1ccc(-c2cc3ncnc(Cl)c3s2)cc1	nt	nt	i	nt	nt	nt
CC1=C(C(=O)OCC(C)C)C(c2cc3c(cc2Br)OCO3)NC(=O)N1C (configuration not stated)	i	i	i	i	i	i
N#CC12C(N)=NC3(OCCO3)C1(C#N)C1=C(CCC1)NC2c1ccccc1 (configuration not stated)	i	i	34.8	i	i	i
CCCCNC(=O)C(C#N)c1nc2ccccc2nc1N1CCCC1 (configuration not stated)	i	i	nt	i	i	i
Cc1ccccc1-n1c(SCc2c(C)noc2C)nnc1-c1cccnc1	i	i	133	i	i	i
Cc1ccc(N2C(=O)c3cccc4c([N+](=O)[O-])ccc(c34)C2=O)c2cccnc12	nt	nt	i	nt	nt	nt
O=C(CNC(=O)c1ccc(S(=O)(=O)N2CCCC2)cc1)N/N=C/c1ccc(Cl)cc1Cl	i	i	i	i	50	i
CCN(C(=O)COc1ccc(F)cc1Br)c1c(N)n(Cc2ccccc2)c(=O)[nH]c1=O	nt	nt	i	nt	nt	nt
Cc1ccc(N2CCN(c3ccc(NCc4nc5ccccc5n4C)cc3)CC2)cc1	i	i	74	i	i	i
CN(C)Cc1cc(O)c(CN(C)C)cc1O	nt	nt	64	nt	nt	nt
CC1(c2ccccc2Cl)NC(=O)N(CC(=O)Nc2ccc(N3CCCCC3)cc2)C1=O (configuration not stated)	nt	nt	i	nt	nt	nt
CCNc1cccc2c1C(=O)N(C)C2=O	i	i	177	i	i	i
c1csc(C2Nc3cccc4cccc(c34)N2)c1	i	i	60.5	i	i	i
CN1CCc2nc(SCC(=O)Nc3cccc(F)c3)c(C#N)c(-c3cccs3)c2C1	i	i	39	i	i	i
SMILES	Bim-Bcl-W	Bfl-1 Bim block	Bcl-xL primary	Bim-Bcl-XL	Bim-Bcl-B	Bim-Bcl-2
COc1ccccc1CNC(=O)CN1C(=O)c2cccc(N)c2C1=O	nt	nt	93	nt	nt	nt
NS(=O)(=O)c1cc(C(=O)NC2CCSc3ccccc32)ccc1Cl (configuration not stated)	nt	nt	34	nt	nt	nt
COc1ccc(N2CCN(Cc3oc(CO)cc(=O)c3O)CC2)cc1	i	i	53	i	i	i
COc1cc2c(cc1OC)-c1cc3ccc4c(c3c[n+]1CC2)OCO4	i	i	169.8	i	i	i
O=C(Oc1ccc2c(c1)O/C(=C\c1ccncc1)C2=O)c1cccs1	nt	nt	78	nt	nt	nt
CCOC(=O)C1=C(O)/C(=C\c2cc(C)n(-c3ccccc3F)c2C)N=C1C	i	i	48	i	i	i
O=C(CN1CCN(S(=O)(=O)c2ccccc2)CC1)NCCc1ccccc1	nt	nt	i	nt	nt	nt
O=C(Oc1ccc(C(=S)N2CCC(O)CC2)cc1)c1ccc(Cl)cc1	i	i	100	i	i	i
CCOC(=O)N1CCC(NC(=O)C2CCN(C(=O)c3cc4sccc4n3CC)CC2)CC1	nt	nt	i	nt	nt	nt
CCn1cnc2cc(NCc3ccc(OC)cc3)ccc21	i	i	i	i	i	i
O=C(N/N=C/c1ccc(-c2ccccc2[N+](=O)[O-])o1)c1cncc(Br)c1	i	i	i	48.0	i	i
O=C(NCc1ccccn1)C(=O)NCC(c1ccco1)N1CCN(c2ccc(F)cc2)CC1 (configuration not stated)	i	i	31.6	i	i	i
O=C(Nc1nnc2n1CCS2)c1ccc(Br)o1	nt	nt	i	nt	nt	nt
Cn1c(SCc2ccccn2)nnc1-c1ccccc1	i	i	i	i	i	i
CC(=O)N=c1c(C#N)cc2c(=O)n3cccc(C)c3nc2n1CCCOC(C)C	nt	nt	i	nt	nt	nt
